Screens from PubChem BioAssay.
Sampled rows, rich in hits. Any-hit rate of the full collection: about 18%.
TDP1 block – qHTS Assay for Inhibitors of Tyrosyl-DNA Phosphodiesterase (TDP1) | actives 0.28% (n = 350,000) | Potency, µM (series often up to 130 µM), for inactives: at the top dose activity change, negative = inhibition, most hits filed as inhibitors | recombinant TDP1, AlphaScreen DNA substrate cleavage | AID 485290, 2010; further: potency means the concentration at half of the fitted maximal effect; on the % scale 0 is the no-effect control and ±100 the full control effect; nearly all actives have a fitted effect of over 40% in size
Target sequence (Q9NUW8 whole entry, looked up): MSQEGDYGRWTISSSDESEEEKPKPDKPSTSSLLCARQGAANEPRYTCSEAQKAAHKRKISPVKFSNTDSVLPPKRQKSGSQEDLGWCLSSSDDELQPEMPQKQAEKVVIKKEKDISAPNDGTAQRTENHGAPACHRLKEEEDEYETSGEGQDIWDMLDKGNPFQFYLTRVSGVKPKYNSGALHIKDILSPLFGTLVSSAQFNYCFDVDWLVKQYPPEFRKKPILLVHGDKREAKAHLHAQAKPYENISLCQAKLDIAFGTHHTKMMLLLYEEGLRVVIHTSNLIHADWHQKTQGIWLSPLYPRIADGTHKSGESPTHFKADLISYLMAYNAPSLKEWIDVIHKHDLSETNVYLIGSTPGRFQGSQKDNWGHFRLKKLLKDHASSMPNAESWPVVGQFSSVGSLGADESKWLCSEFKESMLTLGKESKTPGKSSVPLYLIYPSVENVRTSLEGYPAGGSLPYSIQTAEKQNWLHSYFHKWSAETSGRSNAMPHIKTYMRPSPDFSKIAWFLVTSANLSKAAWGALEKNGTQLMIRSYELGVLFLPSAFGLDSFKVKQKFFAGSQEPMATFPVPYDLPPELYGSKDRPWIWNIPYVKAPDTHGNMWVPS
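Enzyme-compound mixtures sat 15 min at room temperature, followed by a 5 min reaction with 15 nM final substrate and 10 min with AlphaScreen beads. Recombinant human Tdp1 was used at 1 nM final.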
TDP1 cell CPT – qHTS for Inhibitors of human tyrosyl-DNA phosphodiesterase 1 (TDP1): qHTS in cells in presence of CPT; actives 12% (n = 420,000); chicken DT40 Tdp1-/-;hTDP1 cells + 20 nM CPT, ATP luminescence, 48 h; Potency, µM (doses to about 46.2 µM), inactives show top-dose activity change, negative = growth inhibition, actives largely listed as inhibitors; AID 686979, 2013; further: potency means the concentration at half of the fitted maximal effect; on the % scale 0 is the no-effect control and ±100 the full control effect; nearly all actives have a fitted effect of over 55% in size
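Chicken DT40 Tdp1-/- cells stably complemented with human TDP1 were seeded at 400 cells/well in medium containing 20 nM camptothecin, exposed to pin-transferred compounds, and grown at 37 °C for at least 48 hr. Viability was read as ATP luminescence.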
TGFb SMAD3 inh – qHTS for Inhibitors of TGF-b; Potency, µM (titrated, usually from 46.1 µM), inactives show at the top dose activity, negative = inhibition, most hits filed as inhibitors; HepG2 CAGA-GFP TGF-b/SMAD3 reporter, GFP fluorescence, 18 h; TGF-beta stimulated, 500 pg/mL final; actives 1.2% (n = 410,000); further: potency means the concentration at half of the fitted maximal effect; on the % scale 0 is the no-effect control and ±100 the full control effect; nearly all actives have a fitted effect of over 65% in size
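HEPG2 CAGA-GFP reporter cells (1000/well, DMEM with 1% FBS) received compounds, then recombinant TGF-beta at 500 pg/mL final for 18 hours at 37 degrees C. Per-cell GFP summed per well was normalised to unstimulated and stimulated DMSO controls before curve fitting.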
HepG2 tox – qHTS for Inhibitors of TGF-b: Cytotox Counterscreen. HepG2 CAGA-GFP viability, ATP luminescence, 18 h. Potency, µM (highest dose often 46.1 µM), inactives show at the top dose activity change, negative = cytotoxicity, actives largely listed as cytotoxic. actives 0.76% (n = 410,000). AID 588856, 2011; further: potency means the concentration at half of the fitted maximal effect
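HepG2 CAGA-GFP cells (1000/well, DMEM with 1% FBS) received compound, then TGF-beta at 500 pg/mL final, and were incubated 18 hours at 37 degrees C. Viability was read by CellTiter-Glo luminescence. Media-only wells were set as complete cell-killing and DMSO as no toxicity.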
IL-1B inflam inh – qHTS for Inhibitors of Inflammasome Signaling: IL-1-beta AlphaLISA Primary Screen | THP-1 LPS/ATP IL-1B secretion, AlphaLISA, 16 h; stronger effect = lower value | activity change, % at 57.5 µM | actives 4.7% (n = 360,000); in the data active means activity change below about -50%; inconclusive means mostly about -30% to -49%; further: on the % scale 0 is the no-effect control and ±100 the full control effect
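THP-1 cells pretreated 1 hr with compounds (up to 57.5 uM final), then stimulated with LPS (250 ng/mL final) plus ATP (1.25 mM final); secreted IL-1B measured by AlphaLISA after 16 hr, decreased signal indicating inhibition.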
TDP1 cell noCPT – qHTS for Inhibitors of human tyrosyl-DNA phosphodiesterase 1 (TDP1): qHTS in cells in absence of CPT; DT40 Tdp1-/- hTDP1 cells, no CPT, ATP luminescence, 48 h; Potency, µM (series often up to 46.2 µM), for inactives: top-dose activity change, negative = growth inhibition, actives largely listed as inhibitors; actives 15% (n = 420,000); AID 686978, 2013; further: potency means the concentration at half of the fitted maximal effect; on the % scale 0 is the no-effect control and ±100 the full control effect; nearly all actives have a fitted effect of over 55% in size
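Compound effects on proliferation are scored in DT40 Tdp1-/-;hTDP1 cells in the absence of CPT. ATP levels (CellTiter-Glo luminescence) are recorded after a ≥48 hr, 37 °C incubation.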
* = called active by the depositor; ? = inconclusive; · = no result shown; [ ] = remark or other dose. Unless noted, the call rests on the fitted dose curve; in most records, active means well fitted curve in the direction sought with a large enough effect; inconclusive means small, poorly fitted or top-dose-only effect, or another doubt; inactive means no such curve, though single readings can be large; an effect the other way counts as inactive or inconclusive.

SMILES	TDP1 block	TDP1 cell CPT	TGFb SMAD3 inh	HepG2 tox	IL-1B inflam inh	TDP1 cell noCPT
Fc1ccc(CN2CCN(c3ncnc4scc(-c5ccc(F)cc5)c34)CC2)cc1	·	16.4µM*	?	-25.8%	0.0	23.1µM*
O=c1oc2cc(Br)ccc2n1CSC1=NCCS1	-9.6%	20.6µM*	0.0%	1.0%	-65.5*	18.4µM*
C=CCn1c(SCc2ccc(C(=O)Nc3nccs3)cc2)nnc1-c1ccc(C)c(Cl)c1	4.1%	?	0.0%	-19.9%	-52.2*	23.1µM*
CCCNC(=O)c1c[nH]c2ccc(S(=O)(=O)N(C)c3ccc(OCC)cc3)cc2c1=O	2.8%	?	-28.8%	-4.0%	-3.1	23.1µM*
CCN(CC)CCCNC(=O)CN1C(=O)CCn2nc(-c3cn(C)c4ccccc34)cc21	0.6%	-1.3%	28.8%	2.5%	·	9.1%
COc1ccc(CNC(=O)C2CCN(S(=O)(=O)N3CCCC3)CC2)c(OC)c1	6.3%	-22.7%	9.6%	6.4%	-9.1	-4.6%
Cc1ccc(C)c(CN2C(=O)c3ccccc3S(=O)(=O)c3ccc(C(=O)N4CCc5ccccc54)cc32)c1	2.3%	5.8µM*	·	-4.2%	·	5.8µM*
CCOC(=O)c1ccc(N2C(=O)CC(C(=O)OC)=C2C)cc1	6.6%	-24.9%	-15.8%	-34.1%	1.3	?
CCc1nnc(NC(=O)CSc2nccn2Cc2ccccc2)s1	2.7%	?	6.0%	-0.9%	·	20.6µM*
Cc1ccccc1OCC(=O)Nc1ccc(-c2nc3cc(Cl)cc(Cl)c3o2)cc1	1.3%[12.3 µM]	-9.3%	-15.3%	-0.7%	·	-12.8%
CCOc1ccccc1NC(=O)c1c(NC(=O)c2cccc(C)c2)sc2c1CCCC2	-3.1%[12.3 µM]	?	-3.5%	-18.0%	·	23.1µM*
CCOC(=O)Cn1nc(C)cc1NC(=O)c1ccncc1	2.6%	-2.3%	10.7%	-14.1%	14.9	0.8%
CCCS(=O)(=O)NCc1c(C)ncc2c1CCN(C(=O)/C=C/c1ccccc1)C2	·	-9.2%[9.04 µM]	·	·	·	-1.3%
Cc1[nH]c2ccccc2c1C(c1c[nH]c2ccccc12)c1c(C)[nH]c2ccccc12	·	?	15.8µM*	-46.8%	·	15.8µM*
COC(=O)c1ccccc1NC(=O)C1CCCN(S(=O)(=O)c2ccc(OC)cc2)C1 (stereo not given)	2.6%	18.4µM*	-8.2%	-7.7%	8.7	11.6µM*
CCOc1ccc(C2C=C(c3ccccc3)Nc3nnnn32)cc1 (stereo not given)	2.1%	-22.6%	12.6%	-18.1%	16.4	?
Cc1cc(C)n2nc(/C(C#N)=C/c3ccccn3)c(C#N)c2n1	0.0%	?	0.3%	-9.4%	-97.8*	9.2µM*
Cc1cccc(-c2ocnc2C(=O)Nc2ccccc2NC(=O)c2ccccn2)c1	9.2%	0.92µM*	?	-7.1%	?	0.291µM*
CN(C1CCCCC1)S(=O)(=O)c1ccc2c(c1)c(=O)c(C(=O)NCCc1ccccc1)cn2C	2.3%	-16.3%	0.5%	9.0%	·	?
Cc1ccc(C(c2ccccc2)c2c(C)[nH]c3ccccc23)s1 (stereo not given)	1.3%	·	14.1µM*	-99.3%	·	·
COc1cc(CNc2nc3ccccc3[nH]2)cc(OC)c1OC	2.7%	-17.7%	4.5%	-3.8%	10.8	?
CCCCC/C=C\C/C=C\CCCCCCCC(=O)NCCc1ccc(O)c(O)c1	-1.9%	·	·	·	·	·
